Test results: PubChem BioAssay AID1851 (National Center for Advancing Translational Sciences (NCATS), 2009)
Several values for one entry are separate records, joined by “and”; a condition that tells them apart may be missing. Equal values may be shown once. Hit rate of the full screen: of about 16,000 compounds, about 5,800 (36%) were called active. Not shown: some 23% with an inconclusive outcome. The list shows a part of the results. Values without a mark were called inactive. Calls come from the whole dose curve; as a rule, active = well fitted curve in the direction sought with a large enough effect; inconclusive = small, poorly fitted or top-dose-only effect, or effect the other way; inactive = no such curve, though single readings can be large or run the other way.

Each molecule was assayed against Cytochrome P450 2C19 (Homo sapiens) (UniProt P33261) (assay: Cytochrome panel assay with activity outcomes). Conditions: recombinant CYP, pro-luciferin dealkylation, luminescence, p450-cyp2c19; series mostly up to 57.1 µM.
Sequence of Cytochrome P450 2C19 (Homo sapiens) (P33261 whole entry, looked up): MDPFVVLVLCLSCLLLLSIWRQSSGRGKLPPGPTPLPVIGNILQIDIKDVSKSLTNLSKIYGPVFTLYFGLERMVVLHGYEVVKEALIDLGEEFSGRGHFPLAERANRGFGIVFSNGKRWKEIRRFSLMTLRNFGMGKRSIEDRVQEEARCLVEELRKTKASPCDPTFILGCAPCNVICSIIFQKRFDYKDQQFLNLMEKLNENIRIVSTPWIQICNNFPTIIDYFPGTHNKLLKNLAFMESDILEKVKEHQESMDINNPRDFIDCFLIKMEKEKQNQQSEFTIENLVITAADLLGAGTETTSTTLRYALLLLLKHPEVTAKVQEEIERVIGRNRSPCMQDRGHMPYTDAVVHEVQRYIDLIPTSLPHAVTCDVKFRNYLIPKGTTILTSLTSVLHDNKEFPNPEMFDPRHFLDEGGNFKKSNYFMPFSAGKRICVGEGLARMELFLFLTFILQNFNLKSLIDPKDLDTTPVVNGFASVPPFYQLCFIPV
% is set by controls: 0 for no effect and ±100 for the full control effect.

Row | Structure (SMILES) | AC50 | activity, negative = inhibition
1 | O=C(Nc1ccccc1)N1CC2(CCN(C(=O)c3ccco3)CC2)C1 | inactive | 
2 | CNC(=O)c1sc(-c2cccnc2)nc1C | inactive | 
3 | Cc1c(C)c2c(c(C)c1O)CC[C@@](C)(C(=O)O)O2 | inactive | 
4 | CCN(CC)C(=O)Cn1cc(/C=C(\C#N)C(=O)N2CCN(c3ccccc3)CC2)c2ccccc21 | 2 µM (active) | 
5 | CC(C)(C)NC[C@@H](O)COc1ccccc1C1CCCC1 | inactive | 
6 | CCN(CC)CCNC(=O)c1cc(Cl)c(N)cc1OC | inactive | 
7 | O=C(CS(=O)(=O)c1cccc(Cl)c1)Nc1ccccc1Cl | 2.51 µM (active) | 
8 | CC(C)Oc1cccc(C(=O)NC(=S)N2CCN(c3ccc(C(F)(F)F)cc3[N+](=O)[O-])CC2)c1 | 8.91 µM (active) | 
9 | NNCCc1ccccc1 | 794 nM (active) and 316 nM (active) | 
10 | Cc1cc(N)n2ncc(-c3ccc(Cl)cc3)c2n1 | 15.8 µM (active) | 
11 | O=C1c2ccccc2NC(c2ccc(Cl)cc2Cl)N1O (stereo not drawn) | 5.62 µM (active) | 
12 | CC[C@@]1(O)C(=O)OCc2c1cc1n(c2=O)Cc2cc3c(CN(C)C)c(O)ccc3nc2-1 |  | -16.8% [at 11.4 µM]
13 | O=C1Nc2ccccc2C1=Nc1cccc2ncccc12 |  | 27.9% [at 11.4 µM]
14 | COc1ccc(N2CCN(C(=N)/C(C(C)=O)=C(\C)O)CC2)cc1 | inactive | 
15 | Cc1cc(NC(=O)C2C3C(=O)N(Cc4ccc(Cl)cc4)C(C(=O)NC(C)(C)C)C34C=CC2(C)O4)no1 (stereo not drawn) | inactive | 
16 | O=C(Nc1ccccc1)N1CC[C@@]2(CCCN(C(=O)c3cnccn3)C2)C1 | inactive | 
17 | COCCn1c(=O)c(-c2ccc(OC)cc2)nc2cnc(N3CCOCC3)nc21 | inactive | 
18 | CN1CCN(CCCBr)CC1 |  | 39.1% [at 11.4 µM]
19 | C=CC(C)(C)c1[nH]c2ccccc2c1C1=C(O)C(=O)C(c2c[nH]c3c(CC=C(C)C)cccc23)=C(O)C1=O | 1.26 µM (active) | 
20 | Cc1c(Cl)cccc1NC(=O)CN1CCC(C(O)(c2ccccc2)c2ccccc2)CC1 | 11.2 µM (active) | 
21 | Cn1cc(-c2nc3cnc(Oc4ccccc4)nc3n(CCC#N)c2=O)c2ccccc21 | inactive | 
22 | CN(C)c1ncc2nc(-c3ccccc3)c(=O)n(CCc3ccccc3)c2n1 | inactive | 
23 | CC(=O)Nc1ccc(Cc2ccc3[nH]c(=O)cc(C)c3c2)cc1 |  | 3.04% [at 11.4 µM]
24 | CCCN(CCC)C[C@@H]1CCCCN1CCNC(=O)N1c2ccccc2C(=O)Nc2cccnc21 | 7.94 µM (active) | 

Row | Structure (SMILES) | AC50 | activity, negative = inhibition
25 | Cc1ccc(OCCCC(=O)Nc2ccccc2C(F)(F)F)cc1 | 6.31 µM (active) | 
26 | CC1CCCC(C)N1CCNC(=O)Cn1nc(-c2ccccc2)ccc1=O (stereo not drawn) | inactive | 
27 | CC1CCN(c2ccc(/C=N/n3nnnc3N)cc2[N+](=O)[O-])CC1 | inactive | 
28 | Cc1ccc(C(=O)NC(=S)Nc2ccc(S(=O)(=O)N3CCN(C)CC3)cc2)cc1 | 15.8 µM (active) | 
29 | CC(=O)OCCNC(=O)c1cccnc1 | inactive | 
30 | O=C(Nc1ccccc1)N1CCC2(CC1)CCN(S(=O)(=O)c1ccccc1)CC2 | 15.8 µM (active) | 
31 | C[C@H](C[C@H](N)C(=O)O)C(=O)O | inactive | 
32 | CCOc1ccc2[nH]c(=O)c(CN(CCc3ccccc3)C(=O)N3CCOCC3)cc2c1 | 11.2 µM (active) | 
33 | Cc1ccc(SCCNC(=O)c2ccccc2)cc1 | 6.31 µM (active) | 
34 | Cc1cc(C=C(C#N)C#N)c(C)n1-c1ccccc1 | 1 µM (active) | 
35 | CC(C)C(=O)Nc1ccc(C(=O)NNC(=O)CCCOc2ccc(Cl)cc2Cl)cc1 | 4.47 µM (active) | 
36 | COc1ccc(-n2c(=O)c(C)nc3cnc(Oc4ccccc4)nc32)cc1 | inactive | 
37 | O=C(CS(=O)c1cccc(Cl)c1)Nc1ccccc1Cl (stereo not drawn) | 2.51 µM (active) | 
38 | CN(C)S(=O)(=O)c1cc([N+](=O)[O-])ccc1N1CCCCCC1 | 5.01 µM (active) | 
39 | CCC(NC(=O)c1ccccc1NC(=O)c1ccco1)C(=O)NC1CCCCC1 (stereo not drawn) | 15.8 µM (active) | 
40 | CNC(=O)Oc1ccc2c(c1)[C@@]1(C)CCN(C)[C@@H]1N2C | inactive | 
41 | O=C1c2ccccc2C(=O)N1Cc1cc(-c2ccccc2Cl)no1 | 10 µM (active) | 
42 | Clc1ccc(Cn2c(CN3CCCC3)nc3ccccc32)cc1 | 0.2 µM (active) | 
43 | CCN(c1ccc(NC(=O)COC(=O)c2ccc3ccccc3n2)cc1)C(C)C | 4.47 µM (active) | 
44 | COC(=O)CCC(=O)NNC(=O)c1ccc(Br)cc1 | inactive | 
45 | C[C@@]1(CCOCc2ccccc2)NC(=O)NC1=O |  | 0.432% [at 11.4 µM]
46 | CC(C)(C)NCC[C@@H](O)c1cc(C(F)(F)F)nc2c(C(F)(F)F)cccc12 |  | -11% [at 11.4 µM]
47 | O=C(Nc1nnc(C2CC2)s1)c1cc(S(=O)(=O)N2CCN(c3ccccc3)CC2)ccc1Cl | 7.08 µM (active) | 
48 | CC(=O)Oc1cc(C(C)C)c(OCCN(C)C)cc1C | inactive | 

Row | Structure (SMILES) | AC50 | activity, negative = inhibition
49 | CC(=O)C[C@H](c1ccc([N+](=O)[O-])cc1)c1c(O)c2ccccc2oc1=O |  | -43.1% [at 25.6 µM]
50 | O=C(c1cccc(F)c1)N1CCC2(CCCN(c3ncccn3)C2)CC1 | 6.31 µM (active) | 
51 | CC(C)=CC(=O)Nc1nnc(C(C)C)s1 | 25.1 µM (active) | 
52 | Cc1ccc(-c2cnc(NC(=O)CCC(=O)N3CCCCC3)n2C)cc1 | inactive | 
53 | O=C(O)[C@@H]1CCCN1Cc1cc2ccccc2c2ccccc12 |  | 31.6% [at 11.4 µM]
54 | COc1ccc2nc(C)cc(SCC(=O)NNC(=O)COc3ccc(C)cc3)c2c1 | 3.16 µM (active) | 
55 | CCOC(=O)C1=C(C)N=C2c3ccccc3C(=O)C2C1c1ccc(C)cc1 (stereo not drawn) | 1 µM (active) | 
56 | O=C(O)CC[C@]1(C(=O)O)CCC(=O)c2ccccc21 |  | 22.5% [at 11.4 µM]
57 | COc1ccc(CCC(C)Nc2cccc(F)c2)cc1 (stereo not drawn) | 0.891 µM (active) | 
58 | N=C(C[C@@H](O)COc1ccccc1-c1ccccc1)N1CCCCC1 | 31.6 µM (active) | 
59 | COC(=O)[C@@]1(Cc2ccccc2)[C@H]2c3cc(C(=O)N4CCCC4)n(Cc4c(CO)[nH]cc(C)c4=O)c3C[C@H]2CN1C(=O)c1ccccc1 | 10 µM (active) | 
60 | O=C(CSC1CC(=O)N(CC(c2ccccc2)c2ccccc2)C1=O)Nc1ccc(Cl)cc1 (stereo not drawn) | 1.58 µM (active) | 
61 | CN(C)Cc1c[nH]c2nc[nH]c(=O)c12 |  | 42.6% [at 11.4 µM]
62 | Cc1ccc(-c2nn(-c3ccccc3)cc2/C=N/NS(=O)(=O)c2ccccc2)cc1 | 8.91 µM (active) | 
63 | COc1ccc(-n2c(=O)cnc3cnc(OC)nc32)cc1 | inactive | 
64 | COc1ccc(C2(CNC(=O)/C=C/c3ccco3)CCCC2)cc1OC | 7.94 µM (active) | 
65 | Fc1ccc(Cn2c(SCc3ccc(F)c(F)c3)nnc2C(F)(F)F)cc1 | 2.24 µM (active) | 
66 | CCC(C)(C)n1nnnc1C(C(C)C)N(Cc1ccco1)Cc1cc2cc3c(cc2[nH]c1=O)OCO3 (stereo not drawn) | 10 µM (active) | 
67 | COc1ccc(N2CCN(C(=S)Nc3cc(C)ccc3C)CC2)cc1 | 5.62 µM (active) | 
68 | COc1ccc(Cc2nnc(NC(=O)c3ccco3)s2)cc1 | 14.1 µM (active) | 
69 | CNC(=O)c1sc(SC)cc1-c1ccc(Cl)cc1 | 0.0562 µM (active) | 
70 | COc1ccc([C@@H]2CNC(=O)C2)cc1OC1CCCC1 | inactive | 
71 | O=C(O)c1nn(-c2ccccc2-c2n[nH]c(=O)[nH]c2=O)c(=O)[nH]c1=O |  | 20.9% [at 11.4 µM]
72 | O=C(Nc1ccc2ncccc2c1)Nc1ccc2ncccc2c1 |  | 14.5% [at 11.4 µM]

Row | Structure (SMILES) | AC50 | activity, negative = inhibition
73 | O=C(C(NS(=O)(=O)c1cccs1)c1ccccc1)N1CCN(c2ccccc2)CC1 (stereo not drawn) | 1.41 µM (active) | 
74 | C[C@@H](N)C(=O)O | inactive | 
75 | O=C(O)c1ccccc1-c1ccccc1C(=O)Nc1ccccc1 | inactive | 
76 | CCC(C)NS(=O)(=O)c1ccc(NC(=O)CCC2CCCCC2)cc1 (stereo not drawn) | inactive | 
77 | CC(C)COP(=O)(OCC(C)C)C(O)c1ccccc1F (stereo not drawn) | inactive | 
78 | O=C(CCN1CCCCC1)c1csc2ccccc12 |  | -22.7% [at 11.4 µM]
79 | CC(c1ccc(Cl)cc1)n1c(-c2ccc3ccccc3n2)n[nH]c1=S (stereo not drawn) | 0.447 µM (active) | 
80 | CCCN(CCC)C(=O)[C@@H](CCC(=O)O)NC(=O)c1ccccc1 | inactive | 
81 | CCOC(=O)c1oc2nc(CC(C)C)c3c(c2c1N)CCC3 | 11.2 µM (active) | 
82 | CCNc1ncc2nc(CCc3ccccc3)c(=O)n(Cc3cccc(OC)c3)c2n1 | 6.31 µM (active) | 
83 | COC(=O)c1ccc(/C=N\NC(=O)c2ccc(C)cc2Cl)cc1 | 5.01 µM (active) | 
84 | CC(=O)OC[C@@H]1O[C@@H](O/N=C2/C[C@@H](O)[C@@H](O)[C@@H]3[C@@H]4C(=O)N(C5CCCCC5)C(=O)[C@H]4CC[C@@H]23)[C@H](OC(C)=O)[C@H](OC(C)=O)[C@@H]1OC(C)=O |  | 2.25% [at 11.4 µM]
85 | CCC/C=C(\CCC)C(NC(=O)c1ccc(-c2ccccc2)cc1)c1ccc(C(=O)OC)cc1 (stereo not drawn) | inactive | 
86 | c1ccc(Nc2ncnc3ccc(-c4cccnc4)cc23)cc1 | inactive | 
87 | NC(N)=N[C@H](CCC(=O)O)C(=O)O | inactive | 
88 | Cc1cc(NC(=O)c2nn(C)c(C)c2[N+](=O)[O-])no1 | inactive | 
89 | COc1ccccc1-c1ccc2ncnc(NCCNC(C)=O)c2c1 | inactive | 
90 | Cc1cc(=O)oc(C)c1C(=O)NCc1cccnc1 | inactive | 
91 | c1ccc2c[n+](Cc3ccnc4ccccc34)ccc2c1 |  | 10.8% [at 11.4 µM]
92 | Clc1ccc(-c2nnc(-c3ccccc3)c(N3CCSCC3)n2)cc1 | 14.1 µM (active) | 
93 | Cc1ccc(CNC(=O)C2CCC(=O)N2C2CCCCC2)cc1 (stereo not drawn) | 3.16 µM (active) | 
